# rCAG RNA binder = molecules binding r(CAG) RNA repeats | r(CAG) RNA repeat, TO-PRO-1 dye displacement fluorescence | inhibition, % at 3 µM | 370,000 compounds, 1.3% hits;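 active = inhibition above the plate cutoff, the mean of all test compounds on that plate plus 3 SD, cut at about 35% in these data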;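 note: 0% = DMSO alone and 100% = 100 µM mitoxantrone as full dye displacement; higher means more dye released from RNA so lower well fluorescence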
# Rtt109 HAT inh = blocks Candida albicans Rtt109/Vps75 acetyltransferase activity | Q5AAJ8 | purified Rtt109/Vps75, ThioGlo CoA-SH fluorescence, 4 h | inhibition, % at 34.9 µM | 330,000 compounds, 0.16% hits;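 active = inhibition of at least 50% in every replicate; inconclusive = best replicate reaches 50% inhibition but some replicates fall short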
# PRMT1 FP inh = blocks human protein arginine methyltransferase 1; Q99873; recombinant PRMT1, activity-based probe fluorescence polarization; inhibition, % at 2.79 µM; 370,000 compounds, 1.3% hits; AID 652257;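 active = inhibition above about 21% made by adding two undisclosed values, limit read from the data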
# Target sequence (Q99873 whole entry, looked up): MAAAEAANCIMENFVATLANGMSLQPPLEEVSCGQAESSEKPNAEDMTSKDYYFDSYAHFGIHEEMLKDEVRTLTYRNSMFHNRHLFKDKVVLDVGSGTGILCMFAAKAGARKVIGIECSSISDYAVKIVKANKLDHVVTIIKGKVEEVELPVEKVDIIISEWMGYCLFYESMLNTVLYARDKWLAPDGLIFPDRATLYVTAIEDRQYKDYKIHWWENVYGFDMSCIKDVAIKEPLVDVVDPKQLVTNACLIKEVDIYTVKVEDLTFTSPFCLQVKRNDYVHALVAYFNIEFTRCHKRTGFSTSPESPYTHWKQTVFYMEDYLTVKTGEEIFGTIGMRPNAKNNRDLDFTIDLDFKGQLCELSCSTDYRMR
# ABHD5-PLIN5 inh = blocks binding of human ABHD5 to perilipin-5; Q00G26+Q8WTS1; inhibition, % at 4 µM; Split G. princeps luciferase complementation, luminescence, 4 h; 360,000 compounds, 0.78% hits; AID 602281;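 active = inhibition above the mean inhibition across every tested compound plus 3 SD, cut at about 22% in these data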;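 note: 0% = DMSO only wells and the 100% control is not disclosed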
# ALR H2O2 inh = blocks human ALR sulfhydryl oxidase activity; 290,000 compounds, 3.8% hits; P55789; inhibition, % (concentration not given with the values); AID 485317; purified ALR, DTT oxidation, H2O2 HRP-luminol luminescence;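 active = mean replicate inhibition above about 79%, with every replicate also reaching it, limit read from the data; inconclusive = only one of the two criteria met; inactive = mean below limit and not every replicate reaching it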
# Target sequence (P55789 whole entry, looked up): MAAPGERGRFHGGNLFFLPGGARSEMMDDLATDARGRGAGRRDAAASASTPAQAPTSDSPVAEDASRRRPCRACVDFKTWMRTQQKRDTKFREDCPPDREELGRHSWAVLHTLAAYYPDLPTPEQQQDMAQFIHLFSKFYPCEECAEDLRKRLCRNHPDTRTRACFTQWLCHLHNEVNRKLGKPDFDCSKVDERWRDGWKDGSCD
# LANA-H2B inh = blocks KSHV LANA binding to histone H2A/H2B; Q9QR71; cell-free LANA-H2A/H2B peptide, fluorescence polarization; inhibition, % (test concentration not listed); 320,000 compounds, 0.6% hits; in the data active = inhibition mostly above about 10%, no sharp cut-off; inactive = mostly below about 6.7%
# PRMT1 confirm = confirmation of human PRMT1 inhibitors | shares compounds with PRMT1 FP inh | recombinant His-PRMT1, activity-based probe fluorescence polarization | inhibition, % at 2.79 µM | 3,300 compounds, 42% hits | AID 687036;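 active = mean inhibition across replicates above the hit cutoff derived for the earlier primary screen, cut at about 22% in these data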
# * hit, by the source's call; ? = inconclusive; . = no result given. An excerpt weighted towards active compounds, which were near 5.9% of everything screened.
SMILES,rCAG RNA binder,Rtt109 HAT inh,PRMT1 FP inh,ABHD5-PLIN5 inh,ALR H2O2 inh,LANA-H2B inh,PRMT1 confirm
CCOc1ccc(NC(=O)COc2ccc(-n3cnnn3)cc2)cc1,1,2,2,5,-1,0,.
Cc1ccc2c(c1)C1CS(=O)(=O)N(Cc3ccccc3)CN1C2 (stereo not drawn),2,.,3,.,.,.,.
COc1ccc(CN2CCC(CNC(=O)Nc3ccccc3)CC2)cc1,0,.,-6,.,.,.,.
O=C(C(=O)N1CCC(CNS(=O)(=O)c2ccc(F)cc2)CC1)c1cc2ccccc2o1,8,.,-6,.,.,.,.
Cc1ccc(N2C(=O)C3C4C=CC(CNC(=S)N5CCN(c6ccccn6)CC5)(O4)C3C2=O)cc1 (stereo not drawn),11,3,57*,8,-5,-1,48*
Cc1ccc2sc(C)[n+](CCC(C)S(=O)(=O)[O-])c2c1 (stereo not drawn),11,.,57*,12,.,.,31*
CC(=O)Nc1ccc(C2=NNC(=NCC3CCCO3)SC2)cc1 (stereo not drawn),17,9,41*,-18,.,1,33*
CN(CC(=O)NCc1ccccc1)S(=O)(=O)c1ccc2c(c1)CCC(=O)N2,0,-5,-1,13,-6,-17,.
COc1ccc2c(c1)[C@@H](NC(=O)C(F)(F)F)[C@@H]1CCCC[C@]21c1ccccc1,0,.,4,.,.,.,.
CCc1nc2ccc(C(=O)N3CCN(c4ccccc4)CC3)cn2c1N(C)CCC(C)C,0,.,4,8,.,.,.
O=C(/C=C/c1ccco1)NCC1COc2ccccc2O1 (stereo not drawn),9,8,33*,18,32,-1,16
O=C(COC(=O)c1cc(Br)ccc1O)Nc1cc(S(=O)(=O)N2CCCC2)ccc1Cl,12,10,45*,8,.,.,22*
Cc1nc([N+](=O)[O-])c(Br)n1CC(=O)c1ccccc1,4,-2,3,14,23,1,.
Cc1cc(-c2csc(N)n2)c(C)n1C,13,16,27*,-2,-26,-8,10
CCCOc1ccc(N2C(=O)CC(NCCNc3ccc([N+](=O)[O-])cn3)C2=O)cc1 (stereo not drawn),4,7,32*,-4,-6,4,4
CC(=O)Nc1c(O)nc(SCC(=O)Nc2c(C)cccc2C)[nH]c1=O,1,11,57*,-4,.,-3,25*
CC(=O)NC1=C(NC2CCS(=O)(=O)C2)C(=O)c2ccccc2C1=O (stereo not drawn),3,-8,44*,-4,-18,3,67*
COCCN(C(=O)CCCc1nc2ccccc2s1)c1c(N)n(CC(C)C)c(=O)[nH]c1=O,2,-3,36*,-8,-40,-6,27*
CC(C)(C)c1ccc(Oc2ccc(NC(=O)c3ccco3)cn2)cc1,-4,-7,29*,9,12,-2,3
Cc1ccc([N+](=O)[O-])cc1N,-2,-2,-3,-2,1,-4,.
Cc1cccc(C)c1NC(=O)CNC(=O)CNC(=O)c1ccc2ccccc2c1,2,.,12,2,.,.,.
O=C1CC(N2CCC(O)CC2)C(=O)N1c1ccc(Br)cc1 (stereo not drawn),-1,3,57*,4,.,5,2
Cn1ccnc1CN1CCC[C@]2(CC[C@H](CCC#N)O2)C1,1,.,-4,.,.,.,.
CC(=O)Nc1ccc(S(=O)(=O)Nc2nc3ccccc3nc2N2CCCCCC2)cc1,24,20,0,-7,55,2,.
N#Cc1c(N)sc(=S)c2c1CCCC2,3,-2,28*,-12,13,-13,9
SMILES,rCAG RNA binder,Rtt109 HAT inh,PRMT1 FP inh,ABHD5-PLIN5 inh,ALR H2O2 inh,LANA-H2B inh,PRMT1 confirm
COc1ccc(C2OC(=O)c3ccccc3S2)cc1 (stereo not drawn),3,10,38*,-6,10,0,17
CC(C)C(=O)N(c1ccc2oc(=O)sc2c1)S(=O)(=O)c1cccs1,9,-10,53*,30*,18,-2,8
CCCn1c(=S)[nH]c2cc(C(=O)N3CCN(c4ccc(F)cc4)CC3)ccc2c1=O,3,.,1,2,.,.,.
Cc1cc(C)n(CC(=O)NC2C(=O)N3C(C(=O)O)=C(CSc4nnc(C)s4)CSC23)n1 (stereo not drawn),9,2,35*,13,-20,-6,20
COc1ccc(C(C)C)cc1-c1cncc(NC(C)=O)n1,-1,.,-1,0,.,.,.
CC(=O)Nc1ccc(S[C@@H](CCN2CC[C@H](O)CCC2=O)c2ccccc2)cc1,-4,8,36*,-6,99*,-3,28*
O=C(N[C@H](C(=O)N1CCC[C@H]1C(=O)NCCc1ccccc1Cl)C1CCCCC1)c1cccs1,1,.,-1,.,.,.,.
Cc1ccc(Nc2nc(Cl)nc3ncn(C)c23)c(C)c1,2,2,-1,-31,.,.,.
COc1cccc(C(=O)N[C@H](C(=O)N2CCC[C@H]2C(=O)NC2CCCC2)C2CCCCC2)c1,1,.,-8,.,.,.,.
CCOC(=O)C1=C(Cc2ccc(C)cc2)C(=O)c2ccccc2C1=O,6,.,92*,.,2,4,27*
CC1(C)CC(=O)C(C=Nc2ccc(C(=O)c3ccccc3)cc2N=CC2=C(O)CC(C)(C)CC2=O)=C(O)C1,2,-15,77*,-19,-10,4,0
O=C1NC(=O)C2(N1)C(=O)c1cccc3cccc2c13 (stereo not drawn),-73,.,139*,-8,.,.,72*
Nc1ccccc1N=c1ssnc1Cl,5,17,69*,-13,.,.,58*
O=c1[nH]c(-[n+]2ccccc2)c(/C=N/NC([S-])=Nc2ccccc2)s1,-34,-6,50*,-2,21,20,15
O=C(O)c1ccc(CN2C(=O)CSC2=S)cc1,14,0,29*,-13,-16,1,5
CC(C)N1CCC(C)(C(=O)Nc2cccc3c2CCCC3)C1 (stereo not drawn),7,.,1,3,.,.,.
CCOC(=O)c1c(-c2ccc(C)o2)csc1NC(=O)CN1CCCCC1,-3,4,43*,-13,6,0,9
Cc1ccc(Cc2c(-c3ccc(Br)cc3)nc3ccc(Br)cn23)cc1,31,.,-3,-12,.,.,.
O=C(NC1CCCCCC1)c1ccc[nH]c1=S,4,-4,49*,-1,92*,-3,4

# Screening results as filed in PubChem.
